Measured values: PubChem BioAssay (NCATS)
Results filed as inconclusive are left out. The source made the active and inactive calls. The call rests on the fitted dose curve; in most records, active means well fitted cell-killing curve with a large enough effect; inconclusive means small, poorly fitted or top-dose-only effect, or effect the other way; inactive means no such curve, though single readings can be large or run the other way. Positions of bridges follow the written chain, without caps; N, C: chain ends. Non-standard residues stand in square brackets, D forms with d. Residues, ends and D or L forms follow the SMILES beside them. ξ: configuration not given here. *: point of attachment. Octanoyl(6-Me) = CCC(C)CCCCC(=O)*; ξThr(3R) = C[C@@H](O)C(N)C(=O)O; dDab = NCC[C@@H](N)C(=O)O; Dab = NCC[C@H](N)C(=O)O

Test: Quantitative High-Throughput drug screen in 47 multiple myeloma cell lines against the NCATS MIPE library collection: XG1_PLB cell viability assay (AID 1919866); further: nearly all actives have a fitted effect of over 35% in size
Conditions: CellTiter-Glo ATP, 48 h; series mostly up to 45.8 µM
Excerpt: PI: Beverly A. Mock Ph.D.
Laboratory of Cancer Biology and Genetics,
Center for Cancer Research, National Cancer Institute,
National Institute of Health, Bethesda, Maryland
Drug resistance and disease progression are common in multiple myeloma (MM) patients, underscoring the need for new therapeutic combinations. […] We hypothesized that effective combinations would reduce MYC expression and enhance p16 activity. […] These preclinical data identify potentially useful drug combinations for evaluation in drug-resistant MM and reveal potential mechanisms of combined drug sensitivity.
Described herein is the primary MIPE qHTS used to cherrypick compounds. Validated compounds were then further tested for potential synergistic activiy.
[1] Peat TJ, Gaikwad SM, Dubois W, Gyabaah-Kessie N, Zhang S, Gorjifard S, Phyo Z, Andres M, Hughitt VK, Simpson RM, Miller MA, Girvin AT, Taylor A, Williams D, D'Antonio N, Zhang Y, Rajagopalan A, Flietner E, Wilson K, Zhang X, Shinn P, Klumpp-Thomas C, McKnight C, Itkin Z, Chen L, Kazandijian D, Zhang J, Michalowski AM, Simmons JK, Keats J, Thomas CJ, Mock BA. Drug combinations identified by high-throughput screening promote cell cycle transition and upregulate Smad pathways in myeloma. Cancer Lett. 2023 Aug 1;568:216284. doi: 10.1016/j.canlet.2023.216284. Epub 2023 Jun 24. PMID: 37356470; PMCID: PMC10408729.
SEQUENCE No. (e.g., 1, 2, 3, etc.); […] (e.g., Cells, Incubation, Reagent, etc.); VALUE and DESCRIPTION.
1; Cells; 5 uL; white, solid bottom 1536-well Greiner assay plate.
2; Compounds; 23 nL; Kalypsis pin tool (Wako USA) equipped with a 1536-well pin head to transfer to the assay plates.
3; Incubation; 48 hours; 37C incubation.
4; Reagent;5uL; CellTiter Glo (Promega).
5; Detector; 425V; Luminescence; Viewlux PerkinElmer.
NOTES (numbers refer to Sequence numbers above)
1. The cell-based screening methods employed in this study were like those previously published. Briefly, the corresponding myeloma cell lines were screened in 1,536-well plates with 500 cells, 5-uL per well for inhibition of cell viability (assessed by measuring ATP levels with CellTiterGlo).
2. NCATS MIPE 4.0 library of approved and investigational drugs were added using the Kalypsis pin tool. Wells treated with DMSO only for 100% viability and media only for 0% viability were used as controls.
3. The assay plates were covered and incubated for 48 hours in a 37C, 5% CO2 incubator with controlled humidity.
4. After 48 hours, CellTilter-GloTM luminescent substrate mix (Promega) reagent was added to the assay plate and plates we incubated for 5 min at room temperature.
5. Signal was measured as median relative luminescence units on a ViewLux (PerkinElmer) multiplate reader.
[1] Heske CM, Davis MI, Baumgart JT, Wilson K, Gormally MV, Chen L, Zhang X, Ceribelli M, Duveau DY, Guha R, Ferrer M, Arnaldez FI, Ji J, Tran HL, Zhang Y, Mendoza A, Helman LJ, Thomas CJ. Matrix Screen Identifies Synergistic Combination of PARP Inhibitors and Nicotinamide Phosphoribosyltransferase (NAMPT) Inhibitors in Ewing Sarcoma. Clin Cancer Res. 2017 Dec 1;23(23):7301-7311. doi: 10.1158/1078-0432.CCR-17-1121. Epub 2017 Sep 12. PMID: 28899971; PMCID: PMC6636827.
Potency means the concentration at half of the fitted maximal effect.

Question: Which Potency does the source give for `COc1cccc2c1C(=O)c1c(O)c3c(c(O)c1C2=O)C[C@@](O)(C(=O)CO)C[C@@H]3O[C@H]1C[C@H](N)[C@H](OC2CCCCO2)[C@H](C)O1` (stereo not given in full) here?
Answer: 1.87 µM (active)

Question: For `c1cncc(CN2CCC(n3ncc4c(N5CCOCC5)nc(-c5ccc6[nH]ccc6c5)nc43)CC2)c1`, which Potency is on record?
Answer: 0.935 µM (active)

Question: Which Potency does the source give for `CC(=O)ON=C1C(c2c(O)[nH]c3cc(Br)ccc23)=Nc2ccccc21` here?
Answer: 1.66 µM (active)

Question: With `CS[C@H]1SC[C@@H]2C(=O)N(C)[C@H](C(C)C)C(=O)OC[C@H](NC(=O)c3cnc4ccccc4n3)C(=O)N[C@H](C)C(=O)N(C)[C@@H]1C(=O)N(C)[C@H](C(C)C)C(=O)OC[C@H](NC(=O)c1cnc3ccccc3n1)C(=O)N[C@H](C)C(=O)N2C` as the compound, how does the Potency read?
Answer: 0.0074 µM (active)

Question: For `Cc1cc(O)c2c(c1)C(=O)c1cccc(O)c1C2=O`, which Potency is on record?
Answer: inactive

Question: With `CC(=O)OC[C@@H]1O[C@@H](n2ccc(=O)[nH]c2=O)[C@H](OC(C)=O)[C@H]1OC(C)=O` as the compound, how does the Potency read?
Answer: inactive

Question: For `COc1cc(OC)cc(-c2ccc3ncc4ccc(=O)n(-c5ccc(N6CCNCC6)c(C(F)(F)F)c5)c4c3c2)c1`, which Potency is on record?
Answer: 0.526 µM (active)

Question: Which Potency does the source give for `Cc1ccccc1C(=O)Nc1ccc(C(=O)N2CCCC(O)c3cc(Cl)ccc32)c(C)c1` (stereo not given) here?
Answer: 14.8 µM (active)

Question: With `FC(F)c1nc2ccccc2n1-c1nc(N2CCOCC2)nc(N2CCOCC2)n1` as the compound, how does the Potency read?
Answer: 0.209 µM (active)

Question: With `CC[C@H]1OC(=O)[C@H](C)[C@@H](O[C@H]2C[C@@](C)(OC)[C@@H](O)[C@H](C)O2)[C@H](C)[C@@H](O[C@@H]2O[C@H](C)C[C@H](N(C)C)[C@@H]2O)[C@](C)(OC)C[C@@H](C)C(=O)[C@H](C)[C@@H](O)[C@]1(C)O` as the compound, how does the Potency read?
Answer: inactive

Question: For `C=C(C)[C@@H]1CC[C@]2(C)CC[C@]3(C)[C@H](CC[C@@H]4[C@@]5(C)CC[C@H](O)C(C)(C)[C@H]5CC[C@]43C)[C@@H]12`, which Potency is on record?
Answer: inactive

Question: For `CC(C)n1cnc2c(NCCc3ccc(O)cc3)nc(-c3csc4ccccc34)nc21`, which Potency is on record?
Answer: 3.72 µM (active)

Question: For `N#CNC(=NCCCCCCOc1ccc(Cl)cc1)Nc1ccncc1`, which Potency is on record?
Answer: inactive

Question: Which Potency does the source give for `NC(=O)Nc1cc(-c2ccc(CN3CCOCC3)cc2)sc1C(N)=O` here?
Answer: 0.132 µM (active)

Question: Which Potency does the source give for `CCOC(=O)[C@@H](N)Cc1ccc(-c2cc(O[C@H](c3ccc(Cl)cc3-n3ccc(C)n3)C(F)(F)F)nc(N)n2)cc1` here?
Answer: 23.5 µM (active)

Question: For `CC[C@H](CC[C@@H](C)[C@H]1CC[C@H]2[C@@H]3CC=C4C[C@@H](O)CC[C@]4(C)[C@@H]3CC[C@]12C)C(C)C`, which Potency is on record?
Answer: inactive

Question: Which Potency does the source give for `Cc1cc(-c2nnc3n2CCCCC3)c(C)n1-c1ccccc1` here?
Answer: inactive

Question: Which Potency does the source give for `CC[C@H]1OC(=O)[C@H](C)[C@@H](O[C@H]2C[C@@](C)(OC)[C@@H](O)[C@H](C)O2)[C@H](C)[C@@H](O[C@@H]2O[C@@H](C)C[C@H](N(C)C)[C@@H]2O)[C@](C)(O)C[C@@H](C)C(=O)[C@H](C)[C@@H](O)[C@]1(C)O` here?
Answer: 4.18 µM (active)

Question: Which Potency does the source give for `O=C(C=CC#Cc1cccc(NS(=O)(=O)c2ccccc2)c1)NO` here?
Answer: 1.87 µM (active)

Question: With `COc1cc(C)c(Sc2cnc(NC(=O)c3ccc(CNC(C)C(C)(C)C)cc3)s2)cc1C(=O)N1CCN(C(C)=O)CC1` (stereo not given) as the compound, how does the Potency read?
Answer: 16.6 µM (active)

Question: Which Potency does the source give for `CN[C@H](CC(C)C)C(=O)N[C@H]1C(=O)N[C@@H](CC(N)=O)C(=O)N[C@@H]2C(=O)N[C@H]3C(=O)N[C@H](C(=O)N[C@H](C(=O)O)c4cc(O)cc(O)c4-c4cc3ccc4O)[C@H](O)c3ccc(c(Cl)c3)Oc3cc2cc(c3O[C@@H]2O[C@H](CO)[C@@H](O)[C@H](O)[C@@H]2O[C@H]2C[C@](C)(N)[C@H](O)[C@H](C)O2)Oc2ccc(cc2Cl)[C@H]1O` here?
Answer: inactive

Question: For `CCCCCCCCc1ccc(CCC(N)(CO)CO)cc1`, which Potency is on record?
Answer: 4.18 µM (active)

Question: With `COc1cc([C@@H]2c3cc4c(cc3[C@H](O)[C@H]3COC(=O)[C@@H]23)OCO4)cc(OC)c1OC` as the compound, how does the Potency read?
Answer: 0.0469 µM (active)

Question: For `Nc1ccc(C(=O)Nc2cccc(-c3nc(N4CCOCC4)c4oc5ncccc5c4n3)c2)cn1`, which Potency is on record?
Answer: 5.9 µM (active)

Question: Which Potency does the source give for `CCC(C)CCCCC(=O)N[C@@H](CCN)C(=O)NC(C(=O)N[C@H](CCN)C(=O)N[C@@H]1CCNC(=O)C([C@@H](C)O)NC(=O)[C@@H](CCN)NC(=O)[C@@H](CCN)NC(=O)[C@@H](CC(C)C)NC(=O)[C@H](Cc2ccccc2)NC(=O)[C@H](CCN)NC1=O)[C@@H](C)O` (stereo partly drawn) ({Octanoyl(6-Me)}-[Dab][ξThr(3R)][dDab][dDab][Dab]F[dL][dDab][dDab][ξThr(3R)]; lactam 4-C) here?
Answer: inactive

Question: With `COc1ccc(S(=O)(=O)Nc2cccnc2Nc2ccc(O)cc2)cc1` as the compound, how does the Potency read?
Answer: 0.0166 µM (active)

Question: For `CO[C@@H]1[C@@H](O)[C@H](O)[C@@H](n2c3c(Cl)cccc3c3c4c(c5c6cccc(Cl)c6[nH]c5c32)C(=O)NC4=O)O[C@@H]1CO`, which Potency is on record?
Answer: 0.166 µM (active)

Question: For `OCCNC1CCCc2c1[nH]c1ccc(-c3ccccc3)cc21` (stereo not given), which Potency is on record?
Answer: 9.35 µM (active)

Question: With `COc1ccc(Nc2cc(-c3cnc(N)nc3)nc(N3CCOCC3)n2)cn1` as the compound, how does the Potency read?
Answer: 2.35 µM (active)

Question: For `COc1cc2c(cc1OC)[C@@H]1C(=O)c3ccc4c(c3O[C@@H]1CO2)C=CC(C)(C)O4`, which Potency is on record?
Answer: 6.62 µM (active)

Question: For `O=C(NCc1ccccc1)[C@H](Cc1ccccc1)NC(=O)[C@@H]1O[C@@H]1C(=O)NCCc1ccc(O)cc1`, which Potency is on record?
Answer: 14.8 µM (active)

Question: For `OCCN1C[C@H](O)[C@@H](O)[C@H](O)[C@@H]1CO`, which Potency is on record?
Answer: inactive

Question: Which Potency does the source give for `COc1cc(N2CCC(C(N)=O)CC2)ccc1Nc1nc(N)c(Cl)c(Nc2ccccc2S(=O)(=O)C(C)C)n1` here?
Answer: 0.0935 µM (active)

Question: With `C[C@H]1O[C@H](O[C@H]2[C@H](O)[C@@H](O)[C@@H](O[C@H]3[C@H](O)[C@@H](O)C(O)O[C@H]3CO)O[C@H]2CO)[C@H](O)[C@@H](O)[C@H]1N[C@H]1C=C(CO)[C@@H](O)[C@H](O)[C@@H]1O` (stereo not given in full) as the compound, how does the Potency read?
Answer: inactive

Question: Which Potency does the source give for `c1cc(CN2CCCNCCNCCCNCC2)ccc1CN1CCCNCCNCCCNCC1` here?
Answer: inactive

Question: Which Potency does the source give for `CCn1c(=O)c2c(nc(C=Cc3ccc(OC)c(OC)c3)n2C)n(CC)c1=O` here?
Answer: inactive

Question: With `NC(=NCCCCCCN=C(N)N=C(N)Nc1ccc(Cl)cc1)N=C(N)Nc1ccc(Cl)cc1` as the compound, how does the Potency read?
Answer: 2.64 µM (active)

Question: For `C=CCNC1=C2C[C@@H](C)C[C@H](OC)[C@@H](O)[C@@H](C)C=C(C)[C@H](OC(N)=O)[C@@H](OC)C=CC=C(C)C(=O)NC(=CC1=O)C2=O`, which Potency is on record?
Answer: 0.662 µM (active)

Question: For `O=C(O)CCCCCC(=O)NN=C1CCCC1`, which Potency is on record?
Answer: inactive

Question: Which Potency does the source give for `CC(=O)SCC(Cc1ccccc1)C(=O)NCC(=O)OCc1ccccc1` (stereo not given) here?
Answer: 2.96 µM (active)
